# LASV entry inh: qHTS for Inhibitors of binding or entry into cells for Lassa Virus; AID 540256, 2011; Lassa virus pseudotype entry inhibition, cell reporter; 300,000 compounds, 1.2% hits; Potency, µM (series often up to 37.9 µM), hits mostly inhibitors; calls by dose curve; tested in HEK293 cells; further: nearly all actives have a fitted effect of over 50% in size
# VACV mCherry inh: qHTS for Stage-Specific Inhibitors of Vaccinia Orthopoxvirus: mCherry Reporter Primary qHTS. Vaccinia virus mCherry reporter infection, fluorescence. Potency, µM (titrated, usually from 36.5 µM), hits mostly inhibitors. 310,000 compounds, 0.63% hits. AID 720579, 2013; calls by dose curve; tested in A549 cells; further: nearly all actives have a fitted effect of over 35% in size
# Marburg entry inh: qHTS for inhibitors of binding or entry into cells for Marburg Virus; Marburg virus pseudotyped entry inhibition, cell reporter; AID 540276, 2011; 300,000 compounds, 1.8% hits; Potency, µM (doses to about 37.8 µM), most hits filed as inhibitors; calls by dose curve; tested in HEK293 cells
# VACV Venus inh: qHTS for Stage-Specific Inhibitors of Vaccinia Orthopoxvirus: Venus Reporter Primary qHTS | Potency, µM (doses to about 36.5 µM), actives largely listed as inhibitors | Vaccinia virus Venus reporter expression, fluorescence | 330,000 compounds, 0.46% hits; calls by dose curve; tested in A549 cells; further: nearly all actives have a fitted effect of over 30% in size
# HCV inhibitor: qHTS Assay for Inhibitors of Hepatitis C Virus (HCV). Huh7.5.1 HCVcc-Cre infection, luciferase reporter, 44 h. Potency, µM (top dose mostly 41.8 µM), most hits filed as inhibitors. 340,000 compounds, 3.4% hits. AID 651820, 2012; active means well fitted inhibition curve with a large enough effect; inconclusive means small, poorly fitted or top-dose-only effect, or another doubt; inactive means no such curve, though single readings can be large or run the other way
#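 Cells (1,000/well) were plated 4 h before compound, then infected with HCVcc-Cre virus (~0.5 moi). After 44 h further culture, infection was read as luciferase luminescence following a 15 min substrate incubation at room temperature.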
# A number is an active result; . = inactive; ? = inconclusive; / = no result shown; ! = a repeat was not active; [ ] = dose if it differs, or a comment. This is a sample that favours compounds with a hit; in the whole collection about 4.6% have one here.
SMILES,LASV entry inh,VACV mCherry inh,Marburg entry inh,VACV Venus inh,HCV inhibitor
C/C(=N\NC(=O)c1cccc2ccccc12)c1ccccn1,7.9µM,?,?,.,5µM
O=C(Cc1ccccc1F)Nc1cc(S(=O)(=O)N2CCCC2)ccc1Cl,/,/,/,/,.
CCOC(=O)CN1C(=O)NC(c2ccc(Br)cc2)C(C(=O)OC)=C1C (configuration not stated),/,/,.,/,/
CSc1nsc(SCc2cnc(C)nc2N)n1,.,22.4µM,.,?,.
CC(C)(C)c1ccc2c(c1)OC(C(=O)N/N=C\c1ccc[nH]1)CO2 (configuration not stated),/,/,/,/,1µM
COc1cccc(CN(C)C(=O)c2cccc(S(=O)(=O)N3CCN(Cc4ccccc4)CC3)c2)c1OC,?,.,?,.,7.9µM
Cc1cc(/C=c2/sc3nc4ccccc4n3c2=O)c(C)n1-c1ccccn1,0.21µM,/,?,/,?
c1ccc(-c2nnc(N3CCN(c4ccccn4)CC3)c3ccccc23)cc1,?,/,.,/,14µM
COCCNc1nc(-c2cc3ccccc3o2)cs1,4µM,.,?,.,?
COc1ccc(NC(=O)CC2C(=O)N(c3cccc(OC)c3)C(=O)N2CCC2=CCCCC2)cc1 (configuration not stated),11µM,.,?,.,/
CCCCC1CN2C(CCC(C)C2c2ccc(Br)cc2)C(=O)O1 (configuration not stated),/,/,.,/,/
C[C@H]1CC[C@H]2C(=O)N[C@H](Cc3ccccc3)C(=O)N2[C@H]1c1ccccc1,/,/,.,/,/
Cc1cc(-c2ccc(C(C)C)c(S(=O)(=O)N3CCOc4ccccc43)c2)on1,?,.,3.16µM,.,?
O=C(CCc1ccc(F)c(F)c1)NC1CCCN(Cc2ccc(Cl)cc2)C1 (configuration not stated),.,.,11µM,.,.
CC(=O)N1CCN(C(=O)c2sc3ncnc(NCC4CCCO4)c3c2C)CC1 (configuration not stated),/,.,/,.,/
Cc1ccc(-c2nnc(N3CCN(c4ccccn4)CC3)c3ccccc23)cc1,?,11µM,?,18µM,?
O=C(N/N=C/c1ccc(N2CCOCC2)cc1)c1ccncc1,.,.,?,.,.
Cc1ccc(NC(=O)c2cc(S(=O)(=O)NC3CCCCCC3)ccc2F)cc1F,.,.,/,.,/
CCc1cccc(N(C)C(N)=Nc2cccc3ccccc23)c1,13µM,.,11.2µM,.,.
O=S(=O)(Nc1cc(S(=O)(=O)N2CCOCC2)ccc1NCC1CCCO1)c1ccc(F)cc1 (configuration not stated),.,2.2µM,?,?,.
CCn1c(SCc2nc(-c3cccs3)no2)nnc1-c1c[nH]c2ccccc12,20µM,.,?,.,?
O=C(c1ccncc1)N1CCC2(CCC(CNC(=O)C3(N4CCOCC4)CCCCC3)O2)CC1 (configuration not stated),/,.,/,.,/
CCc1ccc(-c2nc3c(c(SCc4ccc(F)cc4)n2)Cc2c(CO)cnc(C)c2O3)cc1,?,.,/,.,/
Cc1cc(C(=O)NCC2CCC3(CCN(Cc4cc(F)ccc4F)CC3)O2)n(C)n1 (configuration not stated),/,.,/,.,/
COc1ccc(Nc2nc(N3CCCCC3)nc3ccccc23)c(OC)c1,.,.,?,.,?
SMILES,LASV entry inh,VACV mCherry inh,Marburg entry inh,VACV Venus inh,HCV inhibitor
O=C(Nc1cc(S(=O)(=O)N2CCCCC2)ccc1Oc1ccccc1)C1=COCCO1,/,/,/,/,22µM
N=c1n(CC(=O)c2ccc(Br)cc2)c2ccccc2n1Cc1ccccc1,/,?,/,11µM,?
COc1ccccc1-c1ccnc(-n2ncc(C(=O)N3CCN(C4CCCC4)CC3)c2-c2ccco2)n1,/,.,/,.,/
COc1ccc(S(=O)(=O)NCCc2sc(-c3cccc(F)c3)nc2C)cc1,.,.,/,.,/
FC(F)Sc1ccc(N=C2NN=C(c3ccc4c(c3)OCCO4)CS2)cc1,?,/,?,/,10µM
COCCn1c(C)cc(/C=C2/NC(=O)N(Cc3ccc(C)cc3)C2=O)c1C,.,.,?,.,?
O=C1N=C2C=CC=CC2N1C1CCN(CCCC(c2ccc(F)cc2)c2ccc(F)cc2)CC1 (configuration not stated),/,/,.,/,/
CC(=O)N1c2ccc(S(=O)(=O)N3CCC(C(=O)NCCc4ccc(Cl)cc4)CC3)cc2CC1C (configuration not stated),?,.,?,.,10µM
CCCN(CC1CC1)c1nc(N)c2c(N)nc(OC)cc2c1C#N,.,11µM,?,?,.
COC(=O)c1cc(CNC(=O)c2ccccc2F)cc(NC(=O)c2ccccc2OC)c1,/,.,/,.,/
Cc1nc(N/N=C/c2ccc(O)cc2O)cc(N2CCOCC2)n1,?,1.1µM,2.8µM,?,.
COc1ccc(Nc2nc(C)nc3c2nnn3Cc2ccccc2)cc1OC,.,/,?,?,?
COc1cccc(NC(=O)CSc2nc3ccccc3c(=O)n2C)c1,/,/,/,/,22µM
COc1ccc(CNC(=O)c2nc(SCc3ccccc3F)ncc2Cl)cc1,?,.,?,.,/
CCc1ccc(NC(=O)c2ccc(CN3C(=O)C(C)=C(c4ccc(C)cc4)S3(=O)=O)cc2)cc1,.,.,/,.,/
CCn1nc(C)cc1C(=O)NCCN1Cc2ccccc2OC(c2ccccc2F)C1 (configuration not stated),/,.,/,.,/
c1cnc2ccc(-c3ccc4ncccc4c3)cc2c1,4.5µM,.,?,.,.
CO[C@H]1[C@H](NC(=O)c2cccs2)c2ccccc2C12CCN(Cc1cccn1-c1ccccn1)CC2,/,.,/,.,/
COC(=O)c1ccccc1NC(=O)CSc1nc2cccnc2n1C,/,.,/,.,.
CN1CCN(S(=O)(=O)c2ccc(NC(=O)Nc3cccc(Cl)c3)cc2)CC1,?,/,?,?,7.9µM!
CCOC(=O)N/N=C1/C[C@@H](O)[C@@H](O)[C@@H]2[C@@H]3C(=O)N(Cc4ccc5c(c4)OCO5)C(=O)[C@H]3CC[C@H]12,/,/,.,/,/
O=C1CCCc2oc3c(cc(NS(=O)(=O)c4ccc5c6c(cccc46)C(=O)N5)c4ccccc43)c21,.,?,11µM,.,?
CN(Cc1ccco1)C(=O)c1cccc(S(=O)(=O)N2CCN(Cc3ccccc3)CC2)c1,/,.,/,.,/
O=C(CN1CCN(C(=O)c2ccc(-c3nc4ccccc4s3)o2)CC1)Nc1ccc(F)cc1,/,/,/,/,13µM
CCC(=O)Nc1cccc(C(=O)/C=C/c2cccs2)c1,/,.,/,.,?
Cc1nc2nc(SCC(=O)NCCCN3CCCCCC3)nn2c(C)c1Cc1ccccc1,?,.,?,.,.
COC(=O)c1ccc(/C=C/c2c(-c3ccsc3)sc3ccccc23)cc1,/,.,/,.,10µM
Cc1cccc(NC(=O)COc2ccc3c(c2)CCC3)n1,.,.,.,.,?
CCn1nc(C)c(CNC(=O)c2cc(COc3cncc(Cl)c3)on2)c1C,/,.[7.34 µM],/,.[7.34 µM],?

# Source: PubChem BioAssay
